We go through 40 compounds from PubChem BioAssay (Tox21).

Activity calls are given as the source filed them. The call rests on the fitted dose curve; in most records, active means well fitted curve in the direction sought with a large enough effect in the repeat runs; inconclusive means weak or mixed curves; inactive means flat fitted curve, though single readings scatter.
On the % scale 0 is the no-effect control and ±100 the full control effect.

This assay can be described thus: qHTS assay to test for compound auto fluorescence at 535 nm (green) in HEK293 cell free culture (AID 720682). The conditions noted are these: cell-free medium, green autofluorescence 485/535 nm, stronger effect = higher value; series mostly up to 91.3 µM; activity change: at the top concentration. From the text: U.S. Tox21 Program National Center for Advancing Translational Sciences [NCATS] NIH Chemical Genomics Center [NCGC] U.S. Environmental Protection Agency [EPA] National Institutes of Environmental Health Sciences [NIEHS] National Toxicology Program [NTP] U.S. Food and Drug Administration [FDA] Tox21 Assay Overview: Compound auto fluorescence often interferes with screening of the compound library against various biological targets and signaling pathways. Some of these compounds may have fluorophoric properties. Such properties may interfere with the assay outputs resulting in false positives and/or negatives. To decrease such complications and ensure the compound activities are relevant in terms of biological response, the Tox21 10K compound library was screened for auto fluorescence. From the fluorophores used as reporter signals in our screening assays, the auto fluorescence equivalencies of compounds against three fluorophores have been evaluated: Triamterene, Fluorescein and Rose Bengal sodium for blue, green and red fluorescence, respectively. The fluorescence intensities were measured using Excitation/Emission wavelengths at 405/460nm, 485/535nm and 540/590nm for blue, green and red labels, respectively. This assay includes the green fluorescence data.
Tox21 Assay Protocol Summary: 5 uL of culture medium (DMEM containing 10% FBS) per well was dispensed into black wall/clear bottom 1536-well plates using a Multidrop Combi Dispenser (ThermoFisher Scientific, Waltham, MA). After 23 nL compound or DMSO vehicle was transferred into assay plate by a pintool work station (Kalypsys, San Diego, CA), fluorescence intensities in the assay plates were measured by an Envision (PerkinElmer, Shelton, CT) plate reader using three labels for measuring blue, green and red fluorescence at […] 460, 535 and 590nm respectively.
On the technique in general: qHTS replaces the single test concentration by a dilution series.
Take `O=C(Cl)c1c(Cl)c(Cl)c(C(=O)Cl)c(Cl)c1Cl`: the outcome was inactive.
Turning to `CC(C)(N=C=O)c1cccc(C(C)(C)N=C=O)c1`, the compound was classed as inactive.
Same read-out and setting: the entry for `O=C(O)c1ccc([N+](=O)[O-])cc1` is “inactive”; for `O=S(=O)(O)c1cc(S(=O)(=O)O)c2c(N=Nc3ccccc3)c(O)ccc2c1` it is “inactive”; for `O=[N+]([O-])c1cc(N(CCO)CCO)ccc1NCCO` it is “inactive”.
`Cc1cc(O)cc(C)c1Cl`: the result was inactive.
For the compound `NS(=O)(=O)c1cc2c(cc1Cl)NC=NS2(=O)=O`, the call was inactive.
Consider `CCCCC/C=C\C/C=C\CCCCCCCC(=O)OC`, for which the compound was classed as inactive.
Still for that read-out and setting: to `CCCCOCCO` belongs “inactive”; to `O=C1CCCCC1`, “inactive”; to `Clc1cc(Cl)c(Cl)cc1Cl`, “inactive”.
On to `CCCCCCCCCCCCN`, for which the compound was called inactive.
Consider `C/C=C(C)/C=C/C=C(C)C`, for which the compound was called inactive.
Regarding `Cn1c([N+](=O)[O-])cnc1COC(N)=O`, the compound was called inactive.
Take `CC1CC(OC(=O)c2ccccc2O)CC(C)(C)C1` (stereo not given): the compound was called inactive.
`C=C1CC[C@H](O)CC1=C/C=C1\CCC[C@]2(C)[C@@H]([C@H](C)/C=C/[C@H](C)C(C)C)CC[C@@H]12`: the outcome was inactive.
Take `O=c1c(-c2ccc(O)cc2)coc2cc(O)ccc12`: the “activity change” value was -0.0021% (inactive).
On to `O=C(c1cc(O)c(O)c(O)c1)c1ccc(O)c(O)c1O`, for which the compound was called inactive.
For the compound `c1ccc2ccccc2c1`, the result was inactive.
On to `C[C@@H](O)[C@H]1C(=O)N2C(C(=O)O)=C(S[C@@H]3CN[C@H](C(=O)N(C)C)C3)[C@H](C)[C@H]12`, for which the “activity change” value was 0.0232% [at 46 µM] (inactive).
Take `C=C(C)C(=O)OCCC[Si](OC)(OC)OC`: the compound was called inactive.
Consider `C[C@@H]1O[C@@H](OC[C@H]2O[C@@H](Oc3c(-c4ccc(O)c(O)c4)oc4cc(O)cc(O)c4c3=O)[C@H](O)[C@@H](O)[C@@H]2O)[C@H](O)[C@H](O)[C@H]1O`, for which the call was inactive.
As for `COC(=O)c1ccccc1O`, the outcome was inactive.
As for `CCC(=O)O`, the compound was called inactive.
For `CCCCCCCCCCC=CC1CC(=O)OC1=O` (stereo not given), the outcome was inactive.
Same read-out and setting: the entry for `CC(C)NCC(O)COc1cccc2ccccc12` (stereo not given) is “inactive”.
With `c1ccc2[nH]cnc2c1`, the outcome was inactive.
Same read-out and setting: the entry for `Cc1ccc(C(=O)O)o1` is “inactive”; for `NC(=O)/N=N/C(N)=O` it is “inactive”.
Turning to `CCCCOCCOCCOC(=O)CCCCC(=O)OCCOCCOCCCC`, the call was inactive.
In the case of `Nc1nc2ncc(CNc3ccc(C(=O)N[C@@H](CCC(=O)O)C(=O)O)cc3)nc2c(=O)[nH]1`, the outcome was inactive.
Consider `O=C1O[C@H](CO)[C@@H](O)[C@H](O)[C@H]1O`, for which the compound was classed as inactive.
On to `Nc1cc(-c2ccncc2)c[nH]c1=O`, for which the result was inactive.
On to `O=C(Oc1ccccc1)c1ccc(O)cc1`, for which the result was inactive.
Turning to `OCCOCCOCCOCCO`, the compound was classed as inactive.
Turning to `OC[C@@H](O)[C@@H](O)[C@H](O)[C@@H](O)CO`, the result was inactive.
Take `O=S(=O)(O)CCS`: the call was inactive.
Consider `CN(C)c1cccc(O)c1`, for which the result was inactive.
Still for that read-out and setting: the entry for `CCCCCCOC(C)=O` is “inactive”.
Regarding `C=C(C#N)C(=O)OCC`, the compound was called inactive.
